About 79,000 compounds went through this panel and 15% of them were active in at least one assay; those are over-represented in the sample as a whole. Active and inactive are the calls of the source. Rule as the data show it: active = growth inhibition above about 70%; inactive = the rest.
How the values were obtained:
[1] = NCI Yeast Anticancer Drug Screen. Data for the rad50 strain (AID 155);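 also: 0% = growth of vehicle-only cultures of the same strain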; conditions: S. cerevisiae rad50 strain growth inhibition, stronger effect = higher value
Procedure, shortened: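 DNA repair mutant yeast, compound exposure, growth read-out; inhibition is taken relative to vehicle.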

[2] = NCI Yeast Anticancer Drug Screen. Data for the mec2-1 strain (AID 157); conditions: S. cerevisiae mec2-1 strain, stronger effect = higher value
Procedure, shortened: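 Cells of the genetically defined mec2-1 yeast strain are incubated with test compound. Inhibition of growth is calculated against vehicle-treated controls.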

[3] = NCI Yeast Anticancer Drug Screen. Data for the sgs1 mgt1 strain (AID 161);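 also: 0% = growth of cultures given vehicle only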; conditions: S. cerevisiae sgs1 mgt1 strain, stronger effect = higher value
Procedure, shortened: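 Read-out: growth inhibition vs vehicle controls. Cells: mutant yeast strain deficient in DNA damage repair.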

[4] = NCI Yeast Anticancer Drug Screen. Data for the cln2 rad14 strain (AID 165);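 also: 0% = growth equal to vehicle treated cultures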; conditions: S. cerevisiae cln2 rad14 strain, stronger effect = higher value
Procedure, shortened: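 The screen exposed genetically defined yeast (cln2 rad14) to test compounds and scored growth inhibition relative to vehicle-treated controls.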

[5] = NCI Yeast Anticancer Drug Screen. Data for the bub3 strain (AID 167); conditions: S. cerevisiae bub3 mutant strain, stronger effect = higher value
Procedure, shortened: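 In this screen, a yeast mutant lacking normal mitotic checkpoint function is challenged with compound. Relative growth versus vehicle gives the inhibition value.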

[6] = NCI Yeast Anticancer Drug Screen. Data for the mlh1 rad18 strain (AID 175); conditions: S. cerevisiae mlh1 rad18 strain growth inhibition, stronger effect = higher value
Procedure, shortened: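 Compound-treated yeast growth, normalised to vehicle controls. Strain bears defined DNA repair mutations.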

[7] = at 5.0 µM (retest, dose inferred, filed as 0.5)
[8] = at 50.0 µM (retest, dose inferred, filed as 5.0)

Measured: growth inhibition

CCOc1ccc2c(c1)[n+]([O-])c(-c1ccccc1)c(N)[n+]2[O-]
inactive: [1]; [7] 23% | [2]; [7] 28% | [3]; [7] 27% | [4]; [7] 37% | [5]; [7] 69% | [6]; [7] 66%
active: [1]; [8] 98% | [1]; at 50.0 µM 99.2% | [2]; [8] 99% | [2]; at 50.0 µM 99.3% | [3]; [8] 99% | [3]; at 50.0 µM 99.2% | [4]; [8] 98% | [4]; at 50.0 µM 98.6% | [5]; [8] 99% | [5]; at 50.0 µM 99.1% | [6]; [8] 98% | [6]; at 50.0 µM 98.8%

Fc1ccc(NC(=S)SCc2ccccc2)cc1
inactive: [1]; [7] 4% | [1]; [8] 16% | [1]; at 50.0 µM 68.3% | [2]; [7] -2% | [2]; [8] 18% | [2]; at 50.0 µM 53.6% | [3]; [7] 2% | [3]; [8] 19% | [4]; [7] -7% | [4]; [8] 1% | [4]; at 50.0 µM 28.9% | [5]; [7] -4% | [5]; [8] 34% | [5]; at 50.0 µM 45.5% | [6]; [7] 0% | [6]; [8] 15%
active: [3]; at 50.0 µM 76.8% | [6]; at 50.0 µM 78.2%

CCc1nc(N)nc(N)c1-c1ccc(NCCCN)c([N+](=O)[O-])c1
inactive: [1]; [7] -15% | [1]; [8] -17% | [1]; at 50.0 µM 69.7% | [2]; [7] 17% | [2]; [8] -2% | [2]; at 50.0 µM 44.8% | [3]; [7] -19% | [3]; [8] -36% | [3]; at 50.0 µM 69.2% | [4]; [7] -15% | [4]; [8] -5% | [4]; at 50.0 µM 69% | [5]; [7] -44% | [5]; [8] -18% | [5]; at 50.0 µM 6.45% | [6]; [7] -17% | [6]; [8] -36%
active: [6]; at 50.0 µM 82.5%

Cc1ccc(SC2=C(N(C)C)C(=O)c3ccccc3C2=O)cc1
active: [1]; [8] 90% | [1]; at 50.0 µM 96% | [2]; [8] 94% | [3]; [8] 91% | [3]; at 50.0 µM 77.3% | [4]; [8] 94% | [5]; [8] 90% | [5]; at 50.0 µM 95.2% | [6]; [8] 89% | [6]; at 50.0 µM 89.7%
inactive: [1]; [7] 3% | [2]; [7] -13% | [2]; at 50.0 µM 14.1% | [3]; [7] -1% | [4]; [7] 42% | [4]; at 50.0 µM 58.1% | [5]; [7] 4% | [6]; [7] -3%

Cc1cc(=O)c2cc(N=Cc3ccc([N+](=O)[O-])o3)ccc2o1
inactive: [1]; [7] -1% | [2]; [7] -10% | [2]; [8] 23% | [2]; at 50.0 µM 17.9% | [3]; [7] -6% | [3]; [8] 54% | [3]; at 50.0 µM 42.6% | [4]; [7] 0% | [4]; [8] 10% | [4]; at 50.0 µM 21.2% | [5]; [7] -4% | [5]; [8] 6% | [5]; at 50.0 µM 6.1% | [6]; [7] 10% | [6]; [8] 49% | [6]; at 50.0 µM 40%
active: [1]; [8] 72% | [1]; at 50.0 µM 74.9%

Oc1cc(Cc2ccccc2)c(Cc2ccccc2)cc1O
active: [1]; [8] 96% | [1]; at 50.0 µM 89.2% | [2]; [8] 98% | [2]; at 50.0 µM 91% | [3]; [8] 96% | [3]; at 50.0 µM 92.1% | [4]; [8] 97% | [4]; at 50.0 µM 89.8% | [5]; [8] 97% | [5]; at 50.0 µM 91.5% | [6]; [8] 96% | [6]; at 50.0 µM 88.2%
inactive: [1]; [7] -32% | [2]; [7] -26% | [3]; [7] -8% | [4]; [7] -1% | [5]; [7] -23% | [6]; [7] -43%

O=C1CCSC(=S)N1c1ccccc1C(F)(F)F
active: [1]; [8] 99% | [1]; at 50.0 µM 99.1% | [2]; [8] 99% | [2]; at 50.0 µM 99.5% | [3]; [8] 99% | [3]; at 50.0 µM 99.5% | [4]; [8] 98% | [4]; at 50.0 µM 98.6% | [5]; [8] 99% | [5]; at 50.0 µM 99.2% | [6]; [8] 99% | [6]; at 50.0 µM 99.3%
inactive: [1]; [7] 7% | [2]; [7] 4% | [3]; [7] 9% | [4]; [7] 7% | [5]; [7] 0% | [6]; [7] 1%

CC1SC2(C(=O)Nc3ccc(Br)cc32)N(c2ccc(Cl)cc2)C1=O (configuration not stated)
inactive: [1]; [7] 13% | [1]; at 50.0 µM 50.4% | [2]; [7] 2% | [3]; [7] -2% | [3]; at 50.0 µM 56.1% | [4]; [7] -3% | [5]; [7] 15% | [6]; [7] 10% | [6]; at 50.0 µM -8.55%
active: [1]; [8] 99% | [2]; [8] 99% | [2]; at 50.0 µM 99.5% | [3]; [8] 98% | [4]; [8] 95% | [4]; at 50.0 µM 90.8% | [5]; [8] 99% | [5]; at 50.0 µM 96.9% | [6]; [8] 99%

O=Cc1cc2c(s1)C(=O)c1sccc1C2=O
inactive: [4]; [7] 52%
active: [1]; [7] 93% | [1]; [8] 99% | [1]; at 50.0 µM 88.8% | [2]; [7] 96% | [2]; [8] 99% | [2]; at 50.0 µM 91.8% | [3]; [7] 84% | [3]; [8] 99% | [3]; at 50.0 µM 89% | [4]; [8] 97% | [4]; at 50.0 µM 91.7% | [5]; [7] 94% | [5]; [8] 99% | [5]; at 50.0 µM 90% | [6]; [7] 92% | [6]; [8] 99% | [6]; at 50.0 µM 90.3%

Source: PubChem BioAssay (NCI)
